# From ChEMBL document CHEMBL1157539, “Thousands of chemical starting points for antimalarial lead identification” (Nature, 2010)
# System: HepG2
# Assay: GSK_TCMDC: Percent inhibition of human HepG2 cell line. Test compounds present at 10uM.
# Type: functional
row,Structure (SMILES),Inhibition [%]
1,CC(=O)Nc1cccc(Nc2nccc(-c3c(-c4cccc(NC(=O)c5c(F)cccc5F)c4)nn4ncccc34)n2)c1,83
2,N=C(N)NN=CC(=O)Nc1ccc(Cl)c(C(F)(F)F)c1,0
3,CC(C)C[C@H](NC(=O)c1ccc(OCCN2CCOCC2)cc1)C(=O)N[C@H](/C=N/N1CC(=O)NC1=O)CCc1ccccc1,10
4,Cc1ccccc1CN1CCCN(Cc2ccc(C(=O)Nc3ccc(C(C)(C)C)cc3)cc2)CC1.O=C(O)C(F)(F)F,52
5,Cc1ccccc1C1CCN(C2CCC(NC(=O)/C=C/c3ccc(C#N)cc3)CC2)CC1 (configuration not stated),39
6,CN(CCCNc1ccc(C(=O)Nc2ccc(C(F)(F)F)cc2)cc1[N+](=O)[O-])Cc1ccccc1,25
7,CC(=O)Nc1ccc(S(=O)(=O)Nc2ccc(Nc3nc(C)cc(N4CCCCC4)n3)cc2)cc1,23
8,CS(=O)(=O)Cc1ccc(Nc2nccc(-c3c(-c4cccc(C(=O)Nc5c(F)cccc5F)c4)nn4ccccc34)n2)cc1,85
9,FC(F)(F)c1ccc(Nc2nnnc3ccccc23)cc1,3
10,O=C(Nc1cccc(CN2CCCN(Cc3ccc(O)cc3)CC2)c1)c1cccc(C(F)(F)F)c1.O=C(O)C(F)(F)F,9
11,Cc1cccc2nc(C(=O)Nc3nc(CN4CCC(C)CC4)cs3)cn12,0
12,COc1cc(Nc2ccnc3cc(-c4ccccn4)ccc23)cc(OC)c1OC.Cl,0
13,COc1cccc(Nc2nccc(-c3c(-c4cccc(NC(=O)c5c(F)cccc5F)c4)nn4ccccc34)n2)c1,35
14,COc1cc2nc(Nc3ccc(Oc4ccccc4)cc3)nc(Nc3ccc(Oc4ccccc4)cc3)c2cc1OC,5
15,CS(=O)(=O)CCNCc1cccc(-c2ccc3c(Nc4cc(O)c(Cl)cc4F)ccnc3c2)c1,9
16,c1ccc(C23NC(=Nc4nc5ccccc5[nH]4)NC2(c2ccccc2)NC(=Nc2nc4ccccc4[nH]2)N3)cc1 (configuration not stated),2
17,COCCN1CCC(NCC(C)(C)c2nc(-c3ccc(Cl)c(O)c3)c(-c3ccncc3)[nH]2)CC1.Cl,0
18,CCOc1cc(C(=O)N[C@@H](Cc2ccccc2)[C@H](O)CNCc2cc(OC)cc(OC)c2)cc(N2CCCCS2(=O)=O)c1.Cl,0
19,CCC[C@@H]([C@@H](CC(C)C)C(=O)N[C@@H](CCCCNC(=O)c1cccc(OC)c1)C(=O)Nc1nccs1)N(O)C=O,5

row,Structure (SMILES),Inhibition [%]
1,CCCc1cc(=O)oc2cc(OC)c(C(=O)CC(C)C)c(OC)c12,3
2,NC(=O)c1c(Cl)nc2ccccc2c1Cl,2
3,CCN(CCCN1CCCCC1)c1cc(C)nc(Nc2ccc3c(c2)CCC3)n1.O=C(O)C(F)(F)F,32
4,OCCN1CCN(c2ccc(Nc3ccnc4cc5ccccc5cc34)cc2)CC1,98
5,O=C(NCc1ccccn1)C(c1cc2ccccc2o1)N1CCN(C(c2ccccc2)c2ccccc2)CC1 (configuration not stated),17
6,O=C(NCC(CCCN1CCC(c2c[nH]c3ccccc23)CC1)c1ccccc1)Nc1ccc(Cl)c(Cl)c1 (configuration not stated),38
7,Cc1cc(N/N=C/c2ccccc2[N+](=O)[O-])c2cc(C(F)(F)F)ccc2n1,0
8,CC(C)(C)c1cc(Cn2ccnc2)cc(C(C)(C)C)c1O,4
9,Cc1ccccc1C1CCN(C2CCC(NC(=O)/C=C/c3ccc(F)cc3)CC2)CC1 (configuration not stated),61
10,COc1ccc2nccc(N3CCC(CCNCc4cc5c(cn4)OCCO5)CC3)c2c1.Cl,26
11,COc1cccc(Cc2cnc3nc(N)nc(N)c3c2C)c1,57
12,COc1cc2nc(NCC3CCCCC3)nc(NCc3ccccc3)c2cc1OC,18
13,CCNc1cc(C(=O)N[C@@H](Cc2ccccc2)[C@H](O)CNCCc2ccccc2)cc(N2CCCC2=O)c1.O=C(O)C(F)(F)F,0
14,CCCCCn1c(Sc2ccc(C#N)c([N+](=O)[O-])c2)nnc1-c1ccccc1,22
15,Cc1ccccc1C1CCN(C2CCC(NC(=O)/C=C/c3ccc(OC(F)(F)F)cc3)CC2)CC1 (configuration not stated),96
16,O=C(NCCCCN1CCN(c2cccc(Cl)c2Cl)CC1)c1ccc2c(c1)CCN(C1CCC1)CC2,97
17,CCN1CCN(c2cc(C)c3cc(NC(=O)c4cccc([N+](=O)[O-])c4)ccc3n2)CC1,74
18,COc1ccc2nccc([C@@H](O)CN3CCC(NCc4ccc5c(c4)nnn5C(C)C)CC3)c2c1.O=C(O)C(=O)O,15
